Values joined by “and” are separate entries in the source; they are usually repeats but may differ in a detail not shown here. Equal values may be shown once. Some compounds were tested as several samples or in several runs, with calls that do not always agree. Active and inactive are the calls of the source. Unless noted, no stated cut-off is given here; in the data, active means inhibition above about 80%; inactive means the rest.
Experiments:
[1] = circadian clock period modulators, cell-based, LOPAC library, luminescence reporter (AID 2774; call rule not given here;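 further: values are relative to mean of DMSO wells on each plate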); conditions: circadian reporter cells, at 7 µM, actives lie on both sides
[2] = LFS_MB_P medulloblastoma growth inhibition, cell-based, chromothripsis tumors, cisplatin or BGB combos (AID 1671449); conditions: LFS_MB_P medulloblastoma cells;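 further: cells exposed for 96 hours; 0% = vehicle DMSO and 100% = killing by high DMSO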
[3] = HDN33 neuroblastoma growth inhibition, cell-based, chromothripsis tumors, cisplatin or BGB combos (AID 1671450); conditions: HDN33 neuroblastoma cells, stronger effect = higher value;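 further: cells exposed to compound for four days; 0% = vehicle DMSO and 100% = cell killing by high DMSO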
[4] = ICB984 medulloblastoma cell growth inhibition, synergistic combos for chromothripsis tumors, cisplatin or BGB combos (AID 1671451; call rule not given here;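 further: cells exposed for 96 hours before readout; 0% = vehicle DMSO and 100% = killing by high DMSO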); conditions: ICB984 medulloblastoma cells, drug combinations, stronger effect = higher value
[5] = LFS_MB_1R medulloblastoma cell growth inhibition, synergistic combos for chromothripsis tumors, cisplatin or BGB combos (AID 1671452); conditions: LFS_MB_1R medulloblastoma cells, stronger effect = higher value;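 further: cells exposed for 96 hours before readout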
[6] = HTB85 osteosarcoma cell growth inhibition, synergistic combos for chromothripsis tumors, BGB or cisplatin IC20 combos (AID 1671453); conditions: HTB85 osteosarcoma cells, drug combinations, stronger effect = higher value;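 further: cells exposed for 96 hours before readout; 0% = vehicle DMSO and 100% = high DMSO killing control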
[7] = CRL2098 osteosarcoma cell growth inhibition, synergistic combos for chromothripsis tumors, BGB or cisplatin IC20 combos (AID 1671454); conditions: CRL2098 osteosarcoma cells, drug combinations, stronger effect = higher value;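 further: cells exposed for 96 h before readout; 0% = vehicle DMSO and 100% = killing by high DMSO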
[8] = HD-MB03 medulloblastoma cell growth inhibition, synergistic combos for chromothripsis tumors, BGB or cisplatin IC20 combos (AID 1671455; in the data active means inhibition above about 83%;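 further: 0% = vehicle DMSO and 100% = high DMSO as cytotoxic control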); conditions: HD-MB03 medulloblastoma cells, stronger effect = higher value
[9] = UWB1.289 ovarian carcinoma cell growth inhibition, synergistic combos for chromothripsis tumors, BGB or cisplatin combos (AID 1671456); conditions: UWB1.289 ovarian carcinoma cells, stronger effect = higher value;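 further: cells exposed to compound for four days; 0% = vehicle DMSO and 100% = killing by high DMSO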
[10] = LFS_MB_2R medulloblastoma cell growth inhibition, synergistic combos for chromothripsis tumors, cisplatin combos (AID 1671457); conditions: LFS_MB_2R medulloblastoma cells, stronger effect = higher value;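 further: cells exposed to compound for four days before readout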
[11] = MDA-MB-436 breast carcinoma cell growth inhibition, synergistic combos for chromothripsis tumors, BGB or cisplatin combos (AID 1671458; call rule not given here;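 further: cells exposed for 96 hours; 0% = vehicle DMSO and 100% = killing by high DMSO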); conditions: MDA-MB-436 breast carcinoma growth inhibition, drug combinations, stronger effect = higher value
[12] = UWB1.289_BRCA1 ovarian cancer growth, cell-based, BGB or cisplatin combinations (AID 1671459); conditions: UWB1.289 BRCA1 ovarian carcinoma, drug combinations, stronger effect = higher value
[13] = human astrocyte viability loss, single and combined drugs, cytotoxicity control for chromothriptic childhood tumor combination screen, cell-based, BGB or cisplatin IC20 combos (AID 1671460); conditions: Human astrocytes, drug combinations, stronger effect = higher value;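 further: cells exposed to compounds for 96 hours before viability readout; 0% = vehicle and 100% = killing control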
[14] = growth inhibition of BT084 medulloblastoma cells, cell-based, ICGC_MB145, cisplatin and BGB IC40 combos (AID 1671461); conditions: drug combinations, stronger effect = higher value;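 further: cells exposed to drugs for 96 hours; 0% = vehicle DMSO and 100% = high DMSO full killing control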
[15] = growth inhibition of RCMB18 medulloblastoma cells, cell-based, cisplatin and BGB IC40 combos (AID 1671462); conditions: stronger effect = higher value;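 further: cells exposed to compound for four days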
[16] = growth inhibition of CRL1545 osteosarcoma cells, cell-based, cisplatin and BGB IC20 combos (AID 1671464); conditions: stronger effect = higher value;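 further: cells exposed to compound for 96 hours before readout; 0% = vehicle DMSO and 100% = high DMSO killing control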
[17] = measured here: combination with BGB IC40, at 0.05 µM
[18] = measured here: with BGB IC20 combination, at 0.5 µM
[19] = measured here: with cisplatin IC20 combination, at 0.5 µM
[20] = measured here: combination with cisplatin, at 0.5 µM
[21] = measured here: combination with cisplatin, at 5 µM

For `CC1=C[C@@H]2c3cccc4[nH]cc(c34)C[C@H]2N(C)C1`, the period change [1] was 0.28 h (inactive).
For `C[C@]12CC[C@H](OS(=O)(=O)O)CC1=CC[C@@H]1[C@@H]2CC[C@]2(C)C(=O)CC[C@@H]12`, the period change [1] was -0.035 h (inactive).
With `CCC1(O)C(=O)OCc2c1cc1n(c2=O)Cc2cc3ccccc3nc2-1` (stereo not given) the inhibition ([2]; at 0.5 µM, stronger effect = higher value) was 88.2% (active) and 9.86% (inactive), the inhibition ([2]; measured here: combination with BGB IC20, at 0.005 µM) was -1.21% and 5.58% and the inhibition ([2]; measured here: combination with BGB IC40, at 0.005 µM) was -28.3% and -33.2%. The inhibition [2, 17] was -15.4% and -14.9%, the inhibition ([2]; measured here: combination with cisplatin, at 0.5 µM, stronger effect = higher value) was 109% and 46.9% and the inhibition ([2]; measured here: combination with cisplatin, at 5 µM, stronger effect = higher value) was 81.5% and 87.5%. The inhibition ([3]; BGB combo, at 5 µM) was 91.9% and 99.2%, the inhibition ([3]; at 0.5 µM) was 76.6% (inactive) and 90.4% (active) and the inhibition ([3]; cisplatin combo, at 5 µM) was 89.8% and 99.4%. For the same compound, the inhibition [3, 18] was 83.3% and 91.4%, the inhibition [3, 19] was 71% and 86.5% and the inhibition ([3]; single agent, at 5 µM) was 93% and 99%. The inhibition ([4]; BGB IC20 combo, at 0.005 µM) was -14.4% and -0.816%, the inhibition ([4]; BGB IC40 combo, at 0.005 µM) was 10.1% and 28.9% and the inhibition ([4]; BGB IC40 combo, at 0.05 µM) was 90.9% and 90.2%. The inhibition ([4]; at 0.5 µM) was 0.67% (inactive) and -18.7% (inactive), the inhibition ([4]; cisplatin combo, at 0.05 µM) was 90.9% and 89.8% and the inhibition ([4]; cisplatin combo, at 0.5 µM) was 8.68% and -15.9%. For the same compound, the inhibition ([4]; cisplatin combo, at 5 µM) was -16.2% and -24.5%, the inhibition ([4]; measured here: 5 uM single agent, at 5 µM) was -7.75% and -12.5% and the inhibition ([5]; at 0.5 µM) was 18.3% (inactive) and 58.5% (inactive). For the same compound, the inhibition [5, 17] was -2.41% and -26.5%, the inhibition [5, 20] was 67.3% and 77.9% and the inhibition [5, 21] was 84.7% and 77.9%. The inhibition ([6]; at 0.5 µM) was 87% (active) and 98.3% (active), the inhibition ([6]; measured here: with BGB IC20, at 0.5 µM) was 83.6% and 98.1% and the inhibition ([6]; measured here: with BGB IC20, at 5 µM) was 99.4% and 98.2%. The inhibition ([6]; measured here: with cisplatin IC20, at 0.5 µM) was 89.5% and 97.8%, the inhibition ([6]; measured here: with cisplatin IC20, at 5 µM) was 99.8% and 99.6% and the inhibition ([6]; single agent, at 5 µM) was 99.8%. For the same compound, the inhibition ([7]; at 0.5 µM) was 61.8% (inactive) and 62.7% (inactive), the inhibition ([7]; measured here: combination with BGB at IC20, at 0.5 µM) was 62.5% and 76.9% and the inhibition ([7]; measured here: combination with cisplatin at IC20, at 0.5 µM) was 58% and 56.3%. For the same compound, the inhibition ([8]; at 0.5 µM) was 97.5% (active) and 99.2% (active), the inhibition ([8]; measured here: combo with BGB at IC20, at 0.5 µM) was 96.5% and 99.2% and the inhibition ([8]; measured here: combo with cisplatin at IC20, at 0.5 µM) was 97.2% and 99.2%. For the same compound, the inhibition ([9]; at 0.5 µM) was 66.6% (inactive) and 83.3% (active), the inhibition ([9]; measured here: inhibition with BGB combination, at 0.05 µM) was 12.6% and 11.7% and the inhibition ([9]; measured here: inhibition with cisplatin combination, at 0.05 µM) was 11.3% and 20.8%. For the same compound, the inhibition ([10]; at 0.5 µM) was 7.34% (inactive) and -4.41% (inactive), the inhibition [10, 20] was 19% and 21% and the inhibition [10, 21] was 76.3% and 69.2%. The inhibition ([11]; at 0.5 µM) was 54.1% (inactive) and 72% (inactive), the inhibition ([11]; measured here: BGB combination, at 0.5 µM) was 51.4% and 63.7% and the inhibition ([11]; measured here: BGB combination, at 5 µM) was 74.8% and 70.3%. The inhibition ([11]; measured here: cisplatin combination, at 0.5 µM) was 45.3% and 73.5%, the inhibition ([11]; measured here: cisplatin combination, at 5 µM) was 82.3% and 82.8% and the inhibition ([12]; BGB combination, concentration series, at 5 µM) was 99.4% and 98.3%. For the same compound, the inhibition ([12]; at 0.5 µM) was 67.6% (inactive) and 90.7% (active), the inhibition ([12]; cisplatin combination, concentration series, at 5 µM) was 118% and 106% and the inhibition ([13]; at 0.5 µM) was 60.8% (inactive) and 77.6% (inactive). For the same compound, the inhibition ([13]; measured here: combo with BGB IC20, at 0.5 µM) was 60.1% and 81.6%, the inhibition ([13]; measured here: combo with cisplatin IC20, at 0.5 µM) was 47.8% and 70.6% and the inhibition ([14]; at 0.5 µM) was 14.3% (inactive) and 17% (inactive). For the same compound, the inhibition ([14]; cisplatin combination, at 0.5 µM) was 23.6% and 35.1%, the inhibition ([14]; cisplatin combination, at 5 µM) was 44.9% and 40.2% and the inhibition ([14]; measured here: BGB IC40 combination 0.05 uM, at 0.05 µM) was 23.9% and 38.2%. For the same compound, the inhibition ([14]; single agent, at 5 µM) was -2.08% and -14.2%, the inhibition ([15]; at 0.5 µM) was 7.46% (inactive) and 14.2% (inactive) and the inhibition ([15]; cisplatin combo, at 5 µM) was 72.3% and 80.4%. The inhibition ([15]; measured here: BGB IC40 combination, at 0.05 µM) was 5.45% and -12%, the inhibition [15, 20] was 49.2% and 53.3% and the inhibition ([15]; single agent, at 5 µM) was 23.3% and 47.8%. For the same compound, the inhibition ([16]; at 0.5 µM) was 54% (inactive) and 96.2% (active), the inhibition [16, 18] was 77.9% and 98.4% and the inhibition [16, 19] was 42.1% and 95.1%. For the same compound, the inhibition ([16]; single agent, at 0.05 µM) was 32% and 28.6% and the inhibition ([16]; single agent, at 5 µM) was 99.8% and 99.9%.
